According to the supplement of paper PMC3842684:

How the values were obtained:
[1] = test system: P. falciparum NF54-pfs16-GFP early (I-III) stage gametocytes; assay: relative % inhibition of viable gametocyte number; higher = more gametocytocidal; settings: stage: early (I-III) gametocyte, incubation 72 h
Procedure, shortened: (§1)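 NF54 pfs16-GFP gametocytes, magnet-isolated at early (I/IIa, day 2) or late (day 8) stage, were plated at 10% parasitaemia, 0.1% haematocrit in 384-well poly-D-lysine imaging plates with compound in duplicate at 5 or 0.5 µM. Plates were incubated 72 h at 37°C, 5% CO2, 5% O2, then overnight with MitoTracker Red. Confocal imaging counted elongated GFP objects with MitoTracker signal above cut-off as viable gametocytes. Relative inhibition was normalised to in-plate vehicle and positive-control wells.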

[2] = test system: P. falciparum NF54-pfs16-GFP late (IV-V) stage gametocytes; assay: as above; settings: stage: late (IV-V) gametocyte, incubation 72 h
Procedure, shortened: as §1

`Cc1cc(NC(=O)c2ccc(-c3ccccc3)cc2)no1` gave a relative % inhibition ([1]; 0.5 µM) of -6.51%, a relative % inhibition ([1]; 5 µM) of 24.9% and a relative % inhibition ([2]; 0.5 µM) of 13.3%. The relative % inhibition ([2]; 5 µM) was 36.8%.
`COc1cccc(C(=O)NC(c2ccc(C)cc2)c2cc(Cl)c3cccnc3c2O)c1` (stereo not drawn) gave a relative % inhibition ([1]; 0.5 µM) of 12.4%, a relative % inhibition ([1]; 5 µM) of 82.5% and a relative % inhibition ([2]; 0.5 µM) of 46.5%. It also gave a relative % inhibition ([2]; 5 µM) of 65.2%.
With `OCCNc1nc(Nc2ccc(Cl)c(Cl)c2)nc2ccccc12` the relative % inhibition ([1]; 0.5 µM) was -6.33%, the relative % inhibition ([1]; 5 µM) was -11% and the relative % inhibition ([2]; 0.5 µM) was 53.9%. The relative % inhibition ([2]; 5 µM) was 52.3%.
Molecule `COc1ccccc1N1CCN(C(CNS(=O)(=O)c2ccc(Cl)cc2)c2cccnc2)CC1` (stereo not drawn) has a relative % inhibition ([1]; 0.5 µM) of -2.86%, a relative % inhibition ([1]; 5 µM) of 41.8% and a relative % inhibition ([2]; 0.5 µM) of -0.978%. For the same molecule, the relative % inhibition ([2]; 5 µM) was 32.7%.
`OC(CNC1CCCCC1)Cn1c2ccc(I)cc2c2cc(I)ccc21` (stereo not drawn) gave a relative % inhibition ([1]; 0.5 µM) of 60.7%, a relative % inhibition ([1]; 5 µM) of 95.2% and a relative % inhibition ([2]; 0.5 µM) of 84.7%. It also gave a relative % inhibition ([2]; 5 µM) of 98.5%.
`COc1ccc2c(c1)OC(O)(C(F)(F)C(F)(F)F)CC2=O` (stereo not drawn) showed a relative % inhibition ([1]; 0.5 µM) of -12.9%, a relative % inhibition ([1]; 5 µM) of -4.42% and a relative % inhibition ([2]; 0.5 µM) of 8.91%. The relative % inhibition ([2]; 5 µM) was 10.1%.
`CSC1=NC(=Nc2c(C)cccc2C)C2(CCC(C(C)(C)C)CC2)N1c1ccc(Cl)cc1` (stereo not drawn) gave a relative % inhibition ([1]; 0.5 µM) of 24.7%, a relative % inhibition ([1]; 5 µM) of 4.25% and a relative % inhibition ([2]; 0.5 µM) of 93.4%. The relative % inhibition ([2]; 5 µM) was 103%.
For `CCN(Cc1ccccc1)C1CCN(Cc2cc(Br)ccc2O)CC1`, the relative % inhibition ([1]; 0.5 µM) was 27.8%, the relative % inhibition ([1]; 5 µM) was 99% and the relative % inhibition ([2]; 0.5 µM) was 35.1%. It also gave a relative % inhibition ([2]; 5 µM) of 68.6%.
`CCC(C)NCC(O)(c1ccc(Cl)cc1)c1ccc(Cl)cc1` (stereo not drawn) showed a relative % inhibition ([1]; 0.5 µM) of 16.2%, a relative % inhibition ([1]; 5 µM) of 102% and a relative % inhibition ([2]; 0.5 µM) of 27.1%. The relative % inhibition ([2]; 5 µM) was 58.3%.
`Cc1cccc(Nc2nc(N)c3ccccc3n2)c1` gave a relative % inhibition ([1]; 0.5 µM) of -18.5%, a relative % inhibition ([1]; 5 µM) of -18.1% and a relative % inhibition ([2]; 0.5 µM) of -5.43%. The relative % inhibition ([2]; 5 µM) was 5.81%.
In the case of `Cc1ccc(N2C(=O)C3C(C2=O)C2(c4ccccc4)C(=O)C3(c3ccccc3)C(c3ccccc3)=C2c2ccccc2)cc1` (stereo not drawn), the relative % inhibition ([1]; 0.5 µM) is reported as 20.5%, the relative % inhibition ([1]; 5 µM) is reported as 53.3% and the relative % inhibition ([2]; 0.5 µM) is reported as 45.4%. For the same molecule, the relative % inhibition ([2]; 5 µM) was 58.1%.
`CCCCCCC(O)(c1ccc(F)cc1)C(CN1CCOCC1)c1ccccc1` (stereo not drawn) gave a relative % inhibition ([1]; 0.5 µM) of -0.0307%, a relative % inhibition ([1]; 5 µM) of 47.2% and a relative % inhibition ([2]; 0.5 µM) of 8.28%. It also gave a relative % inhibition ([2]; 5 µM) of 33.1%.
`COc1ccc(C2Sc3ccccc3N=C3C2=C(O)c2ccccc23)cc1` (stereo not drawn) gave a relative % inhibition ([1]; 0.5 µM) of 6.74%, a relative % inhibition ([1]; 5 µM) of 20.4% and a relative % inhibition ([2]; 0.5 µM) of 24%. The relative % inhibition ([2]; 5 µM) was 51.1%.
`CN(C)c1ccc(C(O)(c2ccc(N(C)C)cc2)c2ccc(N(C)C)cc2)cc1` showed a relative % inhibition ([1]; 0.5 µM) of 81.4%, a relative % inhibition ([1]; 5 µM) of -12.4% and a relative % inhibition ([2]; 0.5 µM) of 102%. The relative % inhibition ([2]; 5 µM) was 103%.
In the case of `N=c1c2ccccc2nnn1-c1cccc(C(F)(F)F)c1`, the relative % inhibition ([1]; 0.5 µM) is reported as 1.39%, the relative % inhibition ([1]; 5 µM) is reported as 17.4% and the relative % inhibition ([2]; 0.5 µM) is reported as 14.7%. It also gave a relative % inhibition ([2]; 5 µM) of 46.2%.
Molecule `O=C(NC1CCN(Cc2ccccc2)CC1)c1cc(-c2ccncc2)nc2ccc(Cl)cc12` has a relative % inhibition ([1]; 0.5 µM) of 17.7%, a relative % inhibition ([1]; 5 µM) of 64.3% and a relative % inhibition ([2]; 0.5 µM) of -28.1%. For the same molecule, the relative % inhibition ([2]; 5 µM) was -1.38%.
For `Cc1cc(Nc2ccc(C)c(Cl)c2)n2nc(C(F)(F)F)nc2n1`, the relative % inhibition ([1]; 0.5 µM) was -5.05%, the relative % inhibition ([1]; 5 µM) was -8.28% and the relative % inhibition ([2]; 0.5 µM) was 13.1%. It also gave a relative % inhibition ([2]; 5 µM) of -2.09%.
